In the supplement of paper PMC10849652:
Targets with a hit are over-represented here; the source holds about 8,800 in all. About 0.5% of all pairs of compound and target were hits. A number with no mark means an inactive call.

Assays:
Assay in all cases: log2 fold change, soluble protein after heating vs DMSO (PISA); higher = thermal stabilisation; K562 lysate, 10 uM; active = over 0.2 and 3.5 SD of the protein, either way, in both replicates (recomputed)
vemurafenib = compound: CCCS(=O)(=O)Nc1ccc(F)c(C(=O)c2c[nH]c3ncc(-c4ccc(Cl)cc4)cc23)c1F [vemurafenib]
Method in brief: (§1)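 Soluble protein was defined as the supernatant remaining after 21,000xg for 90 min, following pooling of heated aliquots and adjustment to 0.5% NP-40 at 4°C. Before that, crude K562 extract at 1 mg/mL protein in PBS pH 7.4 with 1 mM MgCl2 was treated with 10 μM compound for 30 min and heated for 3 min across 48°C-58°C. Quantification used TMTpro 16plex LC-MS/MS with channel sums equalised, and values are log-two fold changes in thermal stability relative to solvent controls from duplicates.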

[1] = compound: CCCS(=O)(=O)Nc1ccc(F)c(C(=O)c2c[nH]c3ncc(Cl)cc23)c1F
Method in brief: as §1

[2] = compound: CC[C@@H]1C(=O)N(C)c2cnc(Nc3ccc(C(=O)NC4CCN(C)CC4)cc3OC)nc2N1C1CCCC1
Method in brief: as §1

volasertib = compound: CC[C@@H]1C(=O)N(C)c2cnc(Nc3ccc(C(=O)N[C@H]4CC[C@H](N5CCN(CC6CC6)CC5)CC4)cc3OC)nc2N1C(C)C [volasertib]
Method in brief: as §1

[3] = compound: CCn1c(C(=O)N(C2CC2)C2CC2)cc2c3c(ncn3C)c(Nc3cc(C)n(C)n3)nc21
Method in brief: as §1

[4] = compound: CCn1cc(-c2ccnc3[nH]c(-c4cccc(CN(C)C)c4)cc23)c(-c2ccc(NC(=O)N(C)C)cc2)n1
Method in brief: as §1

[5] = compound: CN1CCC(CNc2ccc3ncc(-c4cccc(OC(F)(F)F)c4)n3n2)CC1
Method in brief: as §1

saracatinib = compound: CN1CCN(CCOc2cc(OC3CCOCC3)c3c(Nc4c(Cl)ccc5c4OCO5)ncnc3c2)CC1 [saracatinib]
Method in brief: as §1

alvocidib = compound: CN1CC[C@H](c2c(O)cc(O)c3c(=O)cc(-c4ccccc4Cl)oc23)[C@H](O)C1 [alvocidib]
Method in brief: as §1

Tubastatin A = compound: CN1CCc2c(c3ccccc3n2Cc2ccc(C(=O)NO)cc2)C1 [Tubastatin A]
Method in brief: as §1

[6] = compound: CNC(=O)C1=CC=CC=C1NC2=NC(=NC=C2Cl)NC3=C(C=C(C=C3)N4CCOCC4)OC
Method in brief: as §1

defactinib = compound: CNC(=O)c1ccc(Nc2ncc(C(F)(F)F)c(NCc3nccnc3N(C)S(C)(=O)=O)n2)cc1 [defactinib]
Method in brief: as §1

[7] = compound: CNc1nc(-c2ccc3c(N)n[nH]c3c2)cc(N2C[C@@H](C(=O)NC3CCCCC3)CC[C@H]2C)n1
Method in brief: as §1

encorafenib = compound: COC(=O)N[C@@H](C)CNc1nccc(-c2cn(C(C)C)nc2-c2cc(Cl)cc(NS(C)(=O)=O)c2F)n1 [encorafenib]
Method in brief: as §1

[8] = compound: COC(=O)[C@H](CCSC)NC(=O)C1=C(C=C(C=C1)NC[C@H](CS)N)C2=CC=CC=C2
Method in brief: as §1

alisertib = compound: COc1cc(Nc2ncc3c(n2)-c2ccc(Cl)cc2C(c2c(F)cccc2OC)=NC3)ccc1C(=O)O [alisertib]
Method in brief: as §1

[9] = compound: COc1cc2nc(-c3cc(F)ccc3O)nc(N[C@@H]3CNC[C@H]3C(C)(C)O)c2cc1OC
Method in brief: as §1

gefitinib = compound: COc1cc2ncnc(Nc3ccc(F)c(Cl)c3)c2cc1OCCCN1CCOCC1 [gefitinib]
Method in brief: as §1

barasertib = compound: CCN(CCCOc1ccc2c(Nc3cc(CC(=O)Nc4cccc(F)c4)[nH]n3)ncnc2c1)CCOP(=O)(O)O [barasertib]
Method in brief: as §1

sotrastaurin = compound: CN1CCN(c2nc(C3=C(c4c[nH]c5ccccc45)C(=O)NC3=O)c3ccccc3n2)CC1 [sotrastaurin]
Method in brief: as §1

Sequence of UniProt Q8NDZ6 (Q8NDZ6 whole entry, looked up): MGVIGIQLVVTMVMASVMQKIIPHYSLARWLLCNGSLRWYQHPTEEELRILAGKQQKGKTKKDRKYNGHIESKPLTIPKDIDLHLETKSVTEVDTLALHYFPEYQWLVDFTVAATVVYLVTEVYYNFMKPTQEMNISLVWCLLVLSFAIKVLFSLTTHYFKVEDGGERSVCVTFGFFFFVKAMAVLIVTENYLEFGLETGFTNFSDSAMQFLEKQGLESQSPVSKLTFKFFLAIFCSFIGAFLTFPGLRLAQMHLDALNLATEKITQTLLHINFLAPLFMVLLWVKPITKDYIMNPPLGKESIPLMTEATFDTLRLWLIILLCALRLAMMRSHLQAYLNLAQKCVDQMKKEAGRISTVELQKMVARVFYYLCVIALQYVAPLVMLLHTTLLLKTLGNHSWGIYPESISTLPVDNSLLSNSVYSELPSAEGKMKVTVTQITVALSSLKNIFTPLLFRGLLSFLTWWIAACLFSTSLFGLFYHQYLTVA
Sequence of UniProt O60637 (O60637 whole entry, looked up): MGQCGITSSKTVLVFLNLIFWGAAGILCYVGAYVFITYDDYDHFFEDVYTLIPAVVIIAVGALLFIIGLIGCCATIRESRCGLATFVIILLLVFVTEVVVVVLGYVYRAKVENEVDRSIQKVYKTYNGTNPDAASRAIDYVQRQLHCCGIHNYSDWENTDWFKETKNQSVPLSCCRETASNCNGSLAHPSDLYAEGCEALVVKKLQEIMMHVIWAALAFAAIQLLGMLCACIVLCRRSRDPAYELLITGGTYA
Sequence of UniProt O43399 (O43399 whole entry, looked up): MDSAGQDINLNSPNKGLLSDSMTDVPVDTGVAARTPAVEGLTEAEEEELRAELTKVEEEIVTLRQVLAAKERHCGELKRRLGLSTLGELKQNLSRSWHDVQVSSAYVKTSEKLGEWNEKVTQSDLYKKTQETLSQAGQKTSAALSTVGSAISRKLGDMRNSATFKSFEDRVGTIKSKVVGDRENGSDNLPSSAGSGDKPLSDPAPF
Sequence of UniProt Q96LJ8 (Q96LJ8 whole entry, looked up): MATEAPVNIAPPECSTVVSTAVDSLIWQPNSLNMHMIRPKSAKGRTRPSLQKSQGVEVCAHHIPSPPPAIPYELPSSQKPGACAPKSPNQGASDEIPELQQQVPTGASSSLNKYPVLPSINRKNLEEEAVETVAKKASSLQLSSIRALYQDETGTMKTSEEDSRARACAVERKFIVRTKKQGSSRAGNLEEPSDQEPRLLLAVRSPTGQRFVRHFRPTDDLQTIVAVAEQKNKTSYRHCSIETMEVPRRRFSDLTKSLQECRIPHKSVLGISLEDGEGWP
Sequence of UniProt Q01664 (Q01664 whole entry, looked up): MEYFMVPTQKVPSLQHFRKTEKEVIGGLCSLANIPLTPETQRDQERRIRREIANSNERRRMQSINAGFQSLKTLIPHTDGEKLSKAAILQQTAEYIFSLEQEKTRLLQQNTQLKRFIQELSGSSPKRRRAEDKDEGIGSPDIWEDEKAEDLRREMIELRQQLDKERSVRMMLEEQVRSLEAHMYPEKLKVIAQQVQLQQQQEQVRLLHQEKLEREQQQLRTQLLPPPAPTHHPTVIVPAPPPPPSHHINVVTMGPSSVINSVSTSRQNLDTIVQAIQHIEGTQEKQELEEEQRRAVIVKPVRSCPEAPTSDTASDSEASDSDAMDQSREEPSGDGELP
Sequence of UniProt P06753 (P06753 whole entry, looked up): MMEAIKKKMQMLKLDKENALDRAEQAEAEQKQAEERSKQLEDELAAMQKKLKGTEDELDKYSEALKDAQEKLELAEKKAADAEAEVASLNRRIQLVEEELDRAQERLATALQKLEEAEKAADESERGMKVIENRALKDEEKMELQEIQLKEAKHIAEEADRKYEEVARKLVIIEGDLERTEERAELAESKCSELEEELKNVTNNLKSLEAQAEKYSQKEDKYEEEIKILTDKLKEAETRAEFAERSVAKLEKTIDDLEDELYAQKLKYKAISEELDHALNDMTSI
Sequence of UniProt Q14157 (Q14157 whole entry, looked up): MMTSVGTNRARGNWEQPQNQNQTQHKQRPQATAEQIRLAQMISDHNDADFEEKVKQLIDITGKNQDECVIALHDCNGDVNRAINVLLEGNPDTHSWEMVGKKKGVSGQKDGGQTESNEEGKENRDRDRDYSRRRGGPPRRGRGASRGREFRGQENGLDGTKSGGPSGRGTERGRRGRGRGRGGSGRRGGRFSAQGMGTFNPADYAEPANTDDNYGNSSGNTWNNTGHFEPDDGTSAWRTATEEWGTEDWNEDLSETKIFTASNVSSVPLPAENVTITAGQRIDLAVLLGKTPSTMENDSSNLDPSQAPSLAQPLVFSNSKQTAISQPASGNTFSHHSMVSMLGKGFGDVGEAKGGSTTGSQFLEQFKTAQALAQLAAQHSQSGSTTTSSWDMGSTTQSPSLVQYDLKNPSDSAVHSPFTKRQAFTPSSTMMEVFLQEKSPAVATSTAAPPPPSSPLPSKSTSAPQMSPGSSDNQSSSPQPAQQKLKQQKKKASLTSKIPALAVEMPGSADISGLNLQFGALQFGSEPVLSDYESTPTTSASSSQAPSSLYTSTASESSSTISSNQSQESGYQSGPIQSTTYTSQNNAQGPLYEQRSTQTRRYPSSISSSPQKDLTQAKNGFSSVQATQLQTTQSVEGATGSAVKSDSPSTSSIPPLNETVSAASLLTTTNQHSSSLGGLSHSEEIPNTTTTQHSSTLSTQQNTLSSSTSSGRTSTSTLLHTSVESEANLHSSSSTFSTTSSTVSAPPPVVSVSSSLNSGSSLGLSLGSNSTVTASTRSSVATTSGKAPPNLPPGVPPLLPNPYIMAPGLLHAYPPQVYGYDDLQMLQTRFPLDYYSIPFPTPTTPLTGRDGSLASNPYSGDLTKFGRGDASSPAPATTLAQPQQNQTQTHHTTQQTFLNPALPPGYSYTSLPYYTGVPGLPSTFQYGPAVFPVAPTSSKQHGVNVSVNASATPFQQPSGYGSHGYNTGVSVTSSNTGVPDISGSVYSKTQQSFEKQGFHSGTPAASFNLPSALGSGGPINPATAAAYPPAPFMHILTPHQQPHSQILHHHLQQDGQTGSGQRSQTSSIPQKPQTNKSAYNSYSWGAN
Sequence of UniProt Q9H6P5 (Q9H6P5 whole entry, looked up): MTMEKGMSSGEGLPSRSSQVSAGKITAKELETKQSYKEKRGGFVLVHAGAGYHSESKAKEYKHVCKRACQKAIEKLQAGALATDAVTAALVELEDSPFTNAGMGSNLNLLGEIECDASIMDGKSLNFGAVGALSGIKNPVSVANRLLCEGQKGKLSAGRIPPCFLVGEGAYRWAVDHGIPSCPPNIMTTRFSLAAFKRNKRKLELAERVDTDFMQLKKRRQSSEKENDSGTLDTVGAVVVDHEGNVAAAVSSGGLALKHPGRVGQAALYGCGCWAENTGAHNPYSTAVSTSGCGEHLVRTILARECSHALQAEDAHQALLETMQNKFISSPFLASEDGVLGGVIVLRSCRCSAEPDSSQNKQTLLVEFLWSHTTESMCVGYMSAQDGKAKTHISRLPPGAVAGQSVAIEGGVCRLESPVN
Sequence of UniProt Q53S58 (Q53S58 whole entry, looked up): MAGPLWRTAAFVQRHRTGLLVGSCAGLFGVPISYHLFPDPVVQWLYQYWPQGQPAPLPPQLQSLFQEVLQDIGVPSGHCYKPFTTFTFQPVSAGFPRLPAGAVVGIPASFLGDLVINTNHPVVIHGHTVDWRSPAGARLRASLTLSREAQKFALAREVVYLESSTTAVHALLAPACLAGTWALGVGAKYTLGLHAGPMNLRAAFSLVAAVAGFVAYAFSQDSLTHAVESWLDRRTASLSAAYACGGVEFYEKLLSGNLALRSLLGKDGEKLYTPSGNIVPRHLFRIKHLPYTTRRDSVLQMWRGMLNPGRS
Sequence of UniProt P15884 (P15884 whole entry, looked up): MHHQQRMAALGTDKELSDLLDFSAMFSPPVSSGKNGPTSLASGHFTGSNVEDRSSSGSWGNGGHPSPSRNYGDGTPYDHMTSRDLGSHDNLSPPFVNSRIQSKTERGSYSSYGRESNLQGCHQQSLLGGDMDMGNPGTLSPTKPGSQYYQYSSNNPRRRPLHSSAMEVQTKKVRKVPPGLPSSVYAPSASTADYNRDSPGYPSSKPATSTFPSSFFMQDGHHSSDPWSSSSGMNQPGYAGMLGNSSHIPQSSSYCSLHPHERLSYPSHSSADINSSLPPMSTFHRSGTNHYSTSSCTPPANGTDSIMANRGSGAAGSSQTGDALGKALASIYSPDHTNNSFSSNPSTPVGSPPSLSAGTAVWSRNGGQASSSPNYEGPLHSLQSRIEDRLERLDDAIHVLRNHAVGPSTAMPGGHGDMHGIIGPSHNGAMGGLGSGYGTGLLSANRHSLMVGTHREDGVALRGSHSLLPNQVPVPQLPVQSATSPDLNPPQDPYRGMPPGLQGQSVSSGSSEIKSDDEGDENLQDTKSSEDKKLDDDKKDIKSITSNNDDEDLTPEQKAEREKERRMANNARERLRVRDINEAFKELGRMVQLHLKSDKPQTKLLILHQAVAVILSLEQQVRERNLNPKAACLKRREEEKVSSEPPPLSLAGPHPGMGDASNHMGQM
Sequence of UniProt P10646 (P10646 whole entry, looked up): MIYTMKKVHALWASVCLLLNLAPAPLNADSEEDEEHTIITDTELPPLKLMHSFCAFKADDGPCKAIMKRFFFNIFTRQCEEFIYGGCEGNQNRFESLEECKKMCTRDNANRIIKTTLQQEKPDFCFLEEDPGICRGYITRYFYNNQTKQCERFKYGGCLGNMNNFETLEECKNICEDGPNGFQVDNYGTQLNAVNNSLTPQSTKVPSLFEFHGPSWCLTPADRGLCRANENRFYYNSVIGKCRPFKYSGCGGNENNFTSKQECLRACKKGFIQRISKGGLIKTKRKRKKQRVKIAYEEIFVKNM

Target	log2 fold change (vemurafenib)	log2 fold change [1]	log2 fold change [2]	log2 fold change (volasertib)	log2 fold change [3]	log2 fold change [4]	log2 fold change [5]	log2 fold change (saracatinib)	log2 fold change (alvocidib)	log2 fold change (Tubastatin A)	log2 fold change [6]	log2 fold change (defactinib)	log2 fold change [7]	log2 fold change (encorafenib)	log2 fold change [8]	log2 fold change (alisertib)	log2 fold change [9]	log2 fold change (gefitinib)	log2 fold change (barasertib)	log2 fold change (sotrastaurin)
TSPAN3 (UniProt O60637)	-0.075	-0.052	0.01	0.073	-0.222	0.663 (active)	-0.3	-0.038	0.193	-0.081	0.027	0.096	0.091	-0.015	0.026	-0.231	0.042	0.049		
TUBB6 (UniProt K7ES63)	0.072	-0.027	-0.096	-0.064	0.018	-0.06	0.23		-0.11	-0.021	0.111	-0.018		0.024	0.125	0.055	-0.051	0.165	-0.012	0.036
TMEM161B (UniProt Q8NDZ6)	-0.112	-0.076	-0.073	-0.055	-0.028	0.055	-0.104		-0.03	0.035	-0.022	0.067		0.047	0	-0.222	0.033	-0.008	0.076	0.009
TBC1D20 isoform 3 (UniProt Q96BZ9)	-0.088	-0.069	0.043	0.008	0.059	0.046	-0.033	-0.038	-0.011	-0.131	-0.017	0.166	0.109	0.037	-0.047		-0.021		0.438 (active)	-0.096
TFAP4 (UniProt Q01664)	0.105	0.021	0.131	-0.112	0.129	0.597	-0.189		-0.037	0.135	0.133	-0.066		0.156	-0.108	-0.106	-0.097	-0.096	0.072	0.007
UBXN10 (UniProt Q96LJ8)	0.008	-0.089	0.095	0.074	0.01	-0.082	0.021	-0.016	-0.036	-0.02	0.051	0.026	0.019	0.045	-0.116		-0.006		-0.133	-0.012
TLE3 isoform 4 (UniProt Q04726)	0.009	0.01	0.065	0.021	0.027	-0.001	0.01	0.017	0.023	0.002	-0.013	0.004	0.024	0.014	-0.019	-0.016	0.002	-0.037	0.005	-0.017
UBAP2L (UniProt F8W726)	0.094	-0.031		-0.018								0.06					0.093			-0.052
UCHL5 (UniProt Q5LJA9)	-0.021	-0.061	-0.103	0.03	-0.108	0.019	0	0.023	0.049	-0.153	0.005	0.015	-0.156	0.007	0.091		-0.011		-0.01	0.007
TMEM177 (UniProt Q53S58)	-0.057	0.011	-0.005	-0.076	0.078	0.056	-0.161		0.042	0.05	0.075	-0.009		0.019	0.153		0.002		0.063	-0.017
TUBB4A (UniProt M0QYM7)	0.019	-0.099	-0.193	-0.069	-0.053	-0.772	0.448		-0.158	-0.007	-0.109	-0.115		0.009	0.053	-0.025	0.042	-0.076	0.315	0.111
TPM3 isoform 3 (UniProt P06753)	-0.082	0.011	-0.187	0.036	0.029	-0.493	0.184	0.009	-0.202	-0.049	0.028	0.074	-0.137	-0.014	-0.039		-0.001			0.028
UBAP2L isoform 1 (UniProt Q14157)					0.207					-0.006						0.032		-0.088	0.001	-0.105
UBAP2 (UniProt Q5JV08)																-0.165		-0.139		
TFPI isoform 2 (UniProt P10646)	0											-0.109								-0.011
TCF3 (UniProt X6REB3)	0.075					0	0.128		-0.168			-0.149								
TASP1 (UniProt Q9H6P5)		0.028	-0.082	-0.02	-0.047			-0.082		0.087	-0.119		0.112	-0.035	0.103	-0.151	-0.048	-0.046	0.13	0.02
TLE3 (UniProt H0YL70)								0.152					0.153							
UBAP2, A0A0D9SFI5																				0.007
TPD52L2 isoform 3 (UniProt O43399)					-0.028	-0.141	0.135		0.127	0.165	0.144					0.094		-0.244	0.026	
TCF4 (UniProt P15884)		-0.015	-0.017	0.126	0.008	-0.011	0.03	0.021	0.005	-0.282			-0.009	0.17	-0.099	0.078	0.212	0.06		-0.017
